# Data reported in PubChem BioAssay (NCATS).
# Records with an inconclusive call do not appear. Values without a mark were called inactive. Activity calls are given as the source filed them. Calls follow the shape of the dose curve; as a rule, active = well fitted cell-killing curve with a large enough effect; inconclusive = small, poorly fitted or top-dose-only effect, or effect the other way; inactive = flat fitted curve, though single readings scatter.
# Test: qHTS of pediatric cancer cell lines to identify multiple opportunities for drug repurposing: Confirmatory screen for Rh18 cells (AID 1347125); also: nearly all actives have a fitted effect of over 55% in size
# Conditions: Rh18 rhabdomyosarcoma cells, viability; series mostly up to 45.9 µM; activity change, negative = cytotoxic: at the top concentration
# Description: Drug repurposing or repositioning has been offered as a strategy for drug development in oncology programs. This approach has special potential for childhood cancers and other rare or orphan diseases, where the expected return on new drug development has been a disincentive to pharmaceuticals.
# In this project we exploit the poly-pharmacology of drugs to discover new indications via phenotypic screening of a panel of 19 well-characterized cell lines derived from solid tumors seen in children and adolescents. The goal is to identify approved drugs with previously unrecognized anticancer properties that has the potential to reveal new mechanisms and biological processes involved in carcinogenesis or drug resistance. We employed a titration-based paradigm (quantitative high-throughput screening or qHTS), where all compounds were tested at multiple concentrations for their effect on cell viability. Concentration-response curves (CRCs) were derived directly from the primary screen, and both potency and efficacy values were used to identify compounds with robust bioactivity profiles. We screened the NIH Chemical Genomics Center (NCGC) Pharmaceutical Collection (NPC) and Mechanism Interrogation Plate (MIPE) small molecule collections of approved and investigational compounds against these cell lines; and measured metabolically active cells after 48 hours of compound treatment as a proxy for cell viability.
# Assay Submitter: Nathalia J. Martinez, National Center for Advancing Translational Sciences, National Institutes of Health, Rockville, MD, USA; email: natalia.martinez@nih.gov
# [1] Shen, M et al. Quantitative high-throughput phenotypic screening of pediatric cancer cell lines identifies multiple opportunities for drug repurposing. Oncotarget 2017 Dec 19;9(4):4758-4772. PMID 29435139.
# The cells were obtained from University of North Carolina (UNC), Pediatric Preclinical Testing Program (PPT), and Coriell Institute (CI).
# qHTS cell viability assay:
# Cells were assayed in growth media at a density of 500-1,000 cells/well. Five microliters of cells were dispensed into 1,536-well, white, solid-bottom, TC-treated plates (Greiner Bio One) using a multidrop dispenser and incubated at 37 degrees C, 5% CO2, under a humidified atmosphere for 5 hours. Twenty-three nanoliters of compounds and controls (neutral control DMSO or positive control bortezomib at final concentration of 2.3 µM) were subsequently transferred by Kalypsys pintool. For primary screens, the MIPE collection was tested at 11-point dilutions (final concentrations range from 0.78 nM to 46 µM) and the NPC collection at 8-point dilutions (final concentrations range from 0.59 nM to 46 µM). Compounds tested in follow-up screens were assayed at 11-point dilutions. Cells were incubated for 48 hours, followed by addition of 3 µL of CellTiter-Glo (Promega). After a 15 min incubation at room temperature, samples were analyzed for luminescence intensity using a ViewLux High-throughput CCD imager equipped with clear filters.
# % is scaled to controls: 0 for no effect and ±100 for the full control effect; potency is read from the fitted curve at half-maximal effect.
Structure (SMILES),"activity change, negative = cytotoxic",Potency
C[C@]12C=CC(=O)C=C1[C@@H](F)C[C@@H]1[C@@H]2[C@@H](O)C[C@@]2(C)[C@H]1CC[C@]2(O)C(=O)CO,-0.0727%,
CC(=O)OCC(=O)[C@@]12OC(C)(C)O[C@@H]1C[C@H]1[C@@H]3C[C@H](F)C4=CC(=O)C=C[C@]4(C)[C@@]3(F)[C@@H](O)C[C@@]12C,-29%,
CC(=O)OCC(=O)[C@@]1(O)CC[C@H]2[C@@H]3CCC4=CC(=O)C=C[C@]4(C)[C@H]3[C@@H](O)C[C@@]21C,9.38%,
CCOc1ccc2nc3cc(N)ccc3c(N)c2c1,-16%,
C[C@H]1C[C@H]2[C@@H]3CCC4=CC(=O)C=C[C@]4(C)[C@@]3(Cl)[C@@H](O)C[C@]2(C)[C@@]1(O)C(=O)CO,-17.4%,
CN(C)C(=S)SC(=S)N(C)C,,5.22 µM (active)
CC1(C)O[C@@H]2C[C@H]3[C@@H]4C[C@H](F)C5=CC(=O)CC[C@]5(C)[C@H]4[C@@H](O)C[C@]3(C)[C@]2(C(=O)CO)O1,-9.16%,
CC(=O)Oc1ccc2c(c1)CC[C@@H]1[C@@H]2CC[C@]2(C)[C@@H](O)CC[C@@H]12,-26.2%,
C[C@@H]1C[C@H]2[C@@H]3CCC4=CC(=O)C=C[C@]4(C)[C@@]3(F)[C@@H](O)C[C@]2(C)[C@H]1C(=O)CO,1.87%,
CC(C)(C(=O)c1cccnc1)c1cccnc1,7.53%,
CC1(C)O[C@@H]2C[C@H]3[C@@H]4CCC5=CC(=O)CC[C@]5(C)[C@@]4(F)[C@@H](O)C[C@]3(C)[C@]2(C(=O)CCl)O1,-2.59%,
C[C@]12C=CC(=O)C=C1CC[C@@H]1[C@@H]2[C@@H](O)C[C@@]2(C)[C@H]1CC[C@]2(O)C(=O)CO,-5.32%,
CCCCC(=O)O[C@]1(C(=O)CO)CC[C@H]2[C@@H]3CCC4=CC(=O)CC[C@]4(C)[C@H]3[C@@H](O)C[C@@]21C,-19.6%,
CCC(C(=O)OCCN(CC)CC)c1ccccc1 (stereo not drawn),-10.3%,
COCc1c(C(C)C)nc(C(C)C)c(/C=C/[C@@H](O)C[C@@H](O)CC(=O)O)c1-c1ccc(F)cc1,,0.522 µM (active)
C=C1C[C@H]2[C@@H]3C=C(C)C4=CC(=O)CC[C@]4(C)[C@H]3CC[C@]2(C)[C@@]1(OC(C)=O)C(C)=O,-20%,
C[n+]1c2cc(N)ccc2cc2ccc(N)cc21 (tested in a mixture with another compound),,5.85 µM (active)

Structure (SMILES),"activity change, negative = cytotoxic",Potency
O=C(CCCN1CCC(O)(c2ccc(Br)cc2)CC1)c1ccc(F)cc1,-23.5%,
CCCC(=O)O[C@]1(C(=O)CO)CC[C@H]2[C@@H]3CCC4=CC(=O)CC[C@]4(C)[C@H]3[C@@H](O)C[C@@]21C,-7.01%,
COc1c(C)c2c(c(O)c1C/C=C(\C)CCC(=O)O)C(=O)OC2,,1.31 µM (active)
CC(=O)[C@H]1CC[C@H]2[C@@H]3C[C@H](C)C4=CC(=O)CC[C@]4(C)[C@H]3[C@@H](O)C[C@]12C,-18.1%,
CCCCCCC[N+](CC)(CC)CCCCc1ccc(Cl)cc1,,13.1 µM (active)
CC(=O)Oc1ccc(C(c2ccc(OC(C)=O)cc2)c2ccccn2)cc1,-22.9%,
C[C@]12CCC(=O)C=C1CC[C@H]1[C@@H]3CC[C@](O)(C(=O)CO)[C@@]3(C)C[C@H](O)[C@@]12F,-19.7%,
CC(=O)O[C@]1(C(C)=O)CC[C@H]2[C@@H]3C[C@H](C)C4=CC(=O)CC[C@]4(C)[C@H]3CC[C@@]21C,-19.2%,
CN(C)/N=N/c1nc[nH]c1C(N)=O,10.2%,
COc1cccc2c1C(=O)c1c(O)c3c(c(O)c1C2=O)C[C@@](O)(C(=O)CO)C[C@@H]3O[C@H]1C[C@H](N)[C@H](O)[C@H](C)O1,,5.22 µM (active)
NC(=O)CC[C@@H]1NC(=O)[C@H](Cc2ccccc2)NC(=O)[C@H](Cc2ccc(O)cc2)NC(=O)CCSSC[C@@H](C(=O)N2CCC[C@H]2C(=O)N[C@@H](CCCN=C(N)N)C(=O)NCC(N)=O)NC(=O)[C@H](CC(N)=O)NC1=O,-4.47%,
CC(=O)OCC(=O)[C@@]1(OC(C)=O)[C@@H](C)C[C@H]2[C@@H]3C[C@H](F)C4=CC(=O)C=C[C@]4(C)[C@@]3(F)[C@@H](O)C[C@@]21C,-16%,
NC(CO)(CO)CO,4.65%,
C[C@@H]1C[C@H]2[C@@H]3C[C@H](F)C4=CC(=O)C(Cl)=C[C@]4(C)[C@@]3(F)[C@@H](O)C[C@]2(C)[C@@]1(O)C(=O)CO,,26.1 µM (active)
C[C@@H]1CN(CCCn2c3ccccc3c3ccccc32)C[C@H](C)N1,,26.1 µM (active)
CCCCC(CC)CN=C(N)NC(N)=NCCCCCCN=C(N)NC(N)=NCC(CC)CCCC (stereo not drawn),,13.1 µM (active)
